The record followed here is PubChem BioAssay (NCATS).

Values joined by “and” are separate entries in the source; they are usually repeats but may differ in a detail not shown here. Identical values can stand only once. Results filed as inconclusive are left out. Active and inactive are the calls of the source. Calls come from the whole dose curve; as a rule, active = well fitted inhibition curve with a large enough effect; inconclusive = small, poorly fitted or top-dose-only effect; inactive = no such curve, though single readings can be large or run the other way. Starred links: 1 amine or outer side, 2 acyl side, 3 side chain; linkers in the order of their positions; H or OH if unused. Positions of bridges follow the written chain, without caps; N, C: chain ends. Non-standard residues stand in square brackets, D forms with d. Residues, ends and D or L forms follow the SMILES beside them. Chains are numbered I, II in the order given. *: point of attachment. Actinocin(9to1) = Cc1c2oc3c(C)ccc(C(=O)[*:1])c3nc-2c(C(=O)[*:2])c(N)c1=O; NMeV = CN[CH](C(=O)O)C(C)C; Cbz = O=C(OCc1ccccc1)*; Sar = CNCC(=O)O
Potency is the fitted concentration of half-maximal effect.

The nature of the assay: qHTS to identify inhibitors of the type 1 interferon - major histocompatibility complex class I in skeletal muscle: primary screen against the NCATS Mechanism Interrogation Plate v5.0 (MIPE) Libary (AID 1347411).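 For activity change, negative = inhibition: plate controls were vehicle for no effect and reference inhibitor for full effect.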 Note: nearly all actives have a fitted effect of over 65% in size. The conditions noted are these: iHSKM cells + IFN-b, HiBiT-tagged MHC-I luminescence, 24 h; series mostly up to 45.8 µM; activity change, negative = inhibition: at the top concentration. The gist of the method:
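IFN-beta-driven (4 ng/ml) HLA-B-HiBit expression in CRISPR-tagged C25cl48 myoblasts; compounds 11-pt, 1:3, max 46 uM, 24 hr exposure; lytic NanoLuc complementation luminescence.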
(qHTS replaces the single test concentration by a dilution series.)
As for `c1cc(N[C@@H]2CCNC2)nc(-c2cnc3ccc(-c4cn[nH]c4)cn23)c1`, the Potency is 0.829 µM (active). Regarding `N=c1ccn2c(n1)O[C@H]1[C@@H](O)[C@@H](CO)O[C@H]12`, the “activity change, negative = inhibition” value is 4.82% (inactive). For the molecule `COC(=O)C1C2CC3c4[nH]c5cc(OC)ccc5c4CCN3CC2CC(OC(=O)c2cc(OC)c(OC)c(OC)c2)C1OC` (centres undefined), the “activity change, negative = inhibition” value is -10.1% (inactive). Still for that read-out and setting: then `Cc1cncc2cccc(S(=O)(=O)N3CCCN(C(=O)CN)C[C@@H]3C)c12`, with -22% (inactive); and `COc1ccc2c(c1OC)C(=O)OC2[C@H]1c2c(cc3c(c2OC)OCO3)CCN1C` (some centres undefined), with -14.3% (inactive). As for `COc1cccc2c1C(=O)c1c(O)c3c(c(O)c1C2=O)C[C@@](O)(C(=O)CO)C[C@@H]3O[C@H]1C[C@H](N)[C@H](OC2CCCCO2)[C@H](C)O1` (some centres undefined), the Potency is 2.62 µM (active) and 2.34 µM (active).

For the molecule `COc1cc2ncnc(Nc3cccc(Br)c3)c2cc1OC`, the Potency was 10.4 µM (active).

Turning to `COC(=O)[C@H](CCCN=C(N)N)NS(=O)(=O)c1ccc(C)cc1`, the “activity change, negative = inhibition” value is -1.75% (inactive). Still for that read-out and setting: then `O=C1c2cccc(O)c2C(=O)c2c(O)cc(CO)cc21`, with -9% (inactive).

`COC[C@H](NC(=O)c1cnc(C)s1)C(=O)N[C@@H](COC)C(=O)N[C@@H](Cc1ccccc1)C(=O)[C@@]1(C)CO1`: the Potency was 0.0523 µM (active). `Nc1nc(=O)n([C@H]2C[C@H](O)[C@@H](CO)O2)cc1F`: the “activity change, negative = inhibition” value was -13.1% (inactive). In the case of `CC(C)C[C@@H](C=O)NC(=O)[C@H](CC(C)C)NC(=O)[C@H](CC(C)C)NC(=O)OCc1ccccc1` (Cbz-Leu-Leu-Leu-aldehyde), the Potency was 2.08 µM (active). As for `O=[N+]([O-])c1cn2c(n1)OC[C@@H](OCc1ccc(OC(F)(F)F)cc1)C2`, the “activity change, negative = inhibition” value was -4.13% (inactive). Consider `Nc1cccc2c1C(=O)N(C1CCC(=O)NC1=O)C2=O` (centres undefined), for which the “activity change, negative = inhibition” value is 6.92% (inactive). With `O=C1NCCc2[nH]c(-c3ccncc3)cc21`, the Potency is 2.08 µM (active). With `CC[C@@]1([C@@H]2O[C@@H]([C@H]3O[C@@](O)(CO)[C@H](C)C[C@H]3C)C[C@H]2C)CC[C@H]([C@]2(C)CC[C@]3(C[C@H](O)[C@@H](C)[C@@H]([C@@H](C)[C@@H](OC)[C@H](C)C(=O)O)O3)O2)O1`, the “activity change, negative = inhibition” value is -10.4% [at 15.5 µM] (inactive). For `O=C(Nc1cccc(Nc2ncc(Br)c(NCCc3cnc[nH]3)n2)c1)N1CCCC1`, the Potency was 5.87 µM (active). Consider `Cc1cc(O)c2c(c1)C(=O)c1cccc(O)c1C2=O`, for which the “activity change, negative = inhibition” value is 7.07% (inactive). `c1ccc(CNc2nc(NCc3ccccc3)c3ccccc3n2)cc1`: the Potency is 26.2 µM (active). Still for that read-out and setting: then `Oc1ccc(-c2ccc(-c3cc(Nc4cccc(CNC5CC5)c4)n[nH]3)cc2)c(O)c1`, with 5.87 µM (active). In the case of `CCCCOc1ccc(C(=O)Nc2ccc(F)cc2F)cc1`, the “activity change, negative = inhibition” value was -25.6% (inactive).

For `O=C(O)c1ccc(Nc2ncc3c(n2)-c2ccc(Cl)cc2C(c2c(F)cccc2F)=NC3)cc1`, the “activity change, negative = inhibition” value was -18.2% (inactive). As for `Cc1c2oc3c(C)ccc(C(=O)NC4C(=O)NC(C(C)C)C(=O)N5CCCC5C(=O)N(C)CC(=O)N(C)C(C(C)C)C(=O)OC4C)c3nc-2c(C(=O)NC2C(=O)NC(C(C)C)C(=O)N3CCCC3C(=O)N(C)CC(=O)N(C)C(C(C)C)C(=O)OC2C)c(N)c1=O` (centres undefined) (I: TVP[Sar][NMeV] / II: TVP[Sar][NMeV]; ester I:1-I:C, II:1-II:C; linker I:N-II:N via Actinocin(9to1); configuration not given here), the Potency was 0.114 µM (active). Turning to `C=Cc1c(C)c2cc3nc(cc4[nH]c(cc5nc(cc1[nH]2)C(C)=C5CCC(=O)O)c(CCC(=O)OC)c4C)[C@@]1(C)C3=CC=C(C(=O)OC)[C@H]1C(=O)OC`, the “activity change, negative = inhibition” value was -6.23% (inactive). For the molecule `C#CCC(Cc1cnc2nc(N)nc(N)c2n1)c1ccc(C(=O)N[C@@H](CCC(=O)O)C(=O)O)cc1` (some centres undefined), the “activity change, negative = inhibition” value was -6.72% (inactive). Consider `NC1=N[C@H]2[C@H](CS[C@H]2CCCCC(=O)O)N1`, for which the “activity change, negative = inhibition” value is -9.03% [at 15.5 µM] (inactive).

In the case of `NC(=O)Nc1sc(-c2ccc(F)cc2)cc1C(N)=O`, the Potency is 1.65 µM (active).

In the case of `Cc1cc(Nc2ncc3c(n2)N(C)C(=O)N(c2cc(NC(=O)c4cccc(C(F)(F)F)c4)ccc2C)C3)n(C)n1`, the Potency was 0.234 µM (active). With `CC(C)C[C@H](NC(=O)CNC(=O)c1cc(Cl)ccc1Cl)B1OC(=O)CC(CC(=O)O)(C(=O)O)O1` (some centres undefined), the Potency is 0.294 µM (active).
